Assay results from PubChem BioAssay AID1159580 (chemical genetic matrix, 2015).
Among all 5,500 compounds or so, about 2,000 (36%) were called active. Inconclusive results (about 18%) are left out. No stated cut-off is given here; in the data, active means normalized growth mostly below about 0.91 (no sharp cut-off); inconclusive means no clear call, values can overlap the other calls; inactive means mostly above about 0.92. The list shows a part of the results.

Test: chemical genetic growth profiling, strain panel (AID 1159580);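 further: tested at 20 µM; growth read once vehicle control cultures reached saturation at 30 °C; 1 = growth at the plate median or of vehicle wells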
Conditions: growth OD

Measured: normalized growth

C=C1C(=O)O[C@@H]2C[C@@]3(C)CCC[C@H](C)C3=C[C@H]12
active: S. cerevisiae deletion strains, locus YKL085W, strain MDH1 (second series), stronger effect = lower value 0.909 | S. cerevisiae deletion strains, locus YKL085W, strain MDH1, stronger effect = lower value 0.909 | S. cerevisiae deletion strains, locus YKL160W, strain elf1, stronger effect = lower value 0.78 | S. cerevisiae deletion strains, locus YKR001C, strain vps1, stronger effect = lower value 0.496 | S. cerevisiae deletion strains, locus YKR026C, strain gcn3, stronger effect = lower value 0.893 | S. cerevisiae deletion strains, locus YKR091W, strain srl3, stronger effect = lower value 0.913 | S. cerevisiae deletion strains, locus YLL001W, strain dnm1, stronger effect = lower value 0.842 | S. cerevisiae deletion strains, locus YLL026W, stronger effect = lower value 0.869 | S. cerevisiae deletion strains, locus YLL041C, strain sdh2, stronger effect = lower value 0.888 | S. cerevisiae deletion strains, locus YLR027C, strain aat2, stronger effect = lower value 0.827 | S. cerevisiae deletion strains, locus YLR039C, strain RIC1, stronger effect = lower value 0.221 | S. cerevisiae deletion strains, locus YLR221C, strain rsa3, stronger effect = lower value 0.751 | S. cerevisiae deletion strains, locus YLR258W, strain gsy2, stronger effect = lower value 0.819 | S. cerevisiae deletion strains, locus YLR262C, strain YPT6 (second series), stronger effect = lower value 0.259 | S. cerevisiae deletion strains, locus YLR262C, strain YPT6, stronger effect = lower value 0.268 | S. cerevisiae deletion strains, locus YLR268W, strain sec22, stronger effect = lower value 0.668 | S. cerevisiae deletion strains, locus YLR320W, strain mms22, stronger effect = lower value 0.597 | S. cerevisiae deletion strains, locus YLR330W, strain CHS5, stronger effect = lower value 0.848 | S. cerevisiae deletion strains, locus YLR342W, strain FKS1, stronger effect = lower value 0.885 | S. cerevisiae deletion strains, locus YLR357W, strain rsc2, stronger effect = lower value 0.662 | S. cerevisiae deletion strains, locus YLR370C, strain arc18, stronger effect = lower value 0.899 | S. cerevisiae deletion strains, locus YLR371W, strain rom2, stronger effect = lower value 0.646 | S. cerevisiae deletion strains, locus YLR384C, strain iki3, stronger effect = lower value 0.87 | S. cerevisiae deletion strains, locus YLR418C, strain cdc73, stronger effect = lower value 0.31 | S. cerevisiae deletion strains, locus YML016C, strain PPZ1, stronger effect = lower value 0.85 | S. cerevisiae deletion strains, locus YML120C, strain ndi1, stronger effect = lower value 0.818 | S. cerevisiae deletion strains, locus YML124C, strain tub3, stronger effect = lower value 0.896 | S. cerevisiae deletion strains, locus YMR058W, strain fet3, stronger effect = lower value 0.8 | S. cerevisiae deletion strains, locus YMR125W, strain sto1, stronger effect = lower value 0.669 | S. cerevisiae deletion strains, locus YMR129W, stronger effect = lower value 0.847 | S. cerevisiae deletion strains, locus YMR205C, strain PFK2, stronger effect = lower value 0.653 | S. cerevisiae deletion strains, locus YMR223W, strain ubp8, stronger effect = lower value 0.815 | S. cerevisiae deletion strains, locus YMR231W, strain pep5, stronger effect = lower value 0.859 | S. cerevisiae deletion strains, locus YNL071W, strain lat1, stronger effect = lower value 0.377 | S. cerevisiae deletion strains, locus YNL153C, strain GIM3, stronger effect = lower value 0.868 | S. cerevisiae deletion strains, locus YNL209W, strain ssb2, stronger effect = lower value 0.902 | S. cerevisiae deletion strains, locus YNL233W, strain BNI4, stronger effect = lower value 0.828 | S. cerevisiae deletion strains, locus YNL248C, strain rpa49, stronger effect = lower value 0.617 | S. cerevisiae deletion strains, locus YNL271C, strain bni1, stronger effect = lower value 0.855 | S. cerevisiae deletion strains, locus YNL307C, strain MCK1, stronger effect = lower value 0.737 | S. cerevisiae deletion strains, locus YNL322C, strain KRE1 (second series), stronger effect = lower value 0.902 | S. cerevisiae deletion strains, locus YNR049C, strain mso1, stronger effect = lower value 0.903 | S. cerevisiae deletion strains, locus YNR052C, strain pop2, stronger effect = lower value 0.875 | S. cerevisiae deletion strains, locus YOL147C, strain pex11, stronger effect = lower value 0.921 | S. cerevisiae deletion strains, locus YOR001W, strain rrp6, stronger effect = lower value 0.807 | S. cerevisiae deletion strains, locus YOR069W, strain VPS5, stronger effect = lower value 0.915 | S. cerevisiae deletion strains, locus YOR070C, strain gyp1, stronger effect = lower value 0.856 | S. cerevisiae deletion strains, locus YOR080W, strain dia2, stronger effect = lower value 0.908 | S. cerevisiae deletion strains, locus YOR083W, strain WHI5, stronger effect = lower value 0.82 | S. cerevisiae deletion strains, locus YOR106W, strain vam3, stronger effect = lower value 0.752 | S. cerevisiae deletion strains, locus YOR144C, strain elg1, stronger effect = lower value 0.927 | S. cerevisiae deletion strains, locus YOR184W, strain ser1, stronger effect = lower value 0.577 | S. cerevisiae deletion strains, locus YOR265W, strain rbl2, stronger effect = lower value 0.883 | S. cerevisiae deletion strains, locus YOR270C, strain vph1, stronger effect = lower value 0.583 | S. cerevisiae deletion strains, locus YOR290C, strain snf2, stronger effect = lower value 0.785 | S. cerevisiae deletion strains, locus YPL051W, strain arl3, stronger effect = lower value 0.73 | S. cerevisiae deletion strains, locus YPL055C, strain LGE1, stronger effect = lower value 0.722 | S. cerevisiae deletion strains, locus YPL078C, strain atp4, stronger effect = lower value 0.791 | S. cerevisiae deletion strains, locus YPL106C, strain sse1, stronger effect = lower value 0.521 | S. cerevisiae deletion strains, locus YPL240C, strain hsp82, stronger effect = lower value 0.825 | S. cerevisiae deletion strains, locus YPR119W, strain clb2, stronger effect = lower value 0.907 | S. cerevisiae deletion strains, locus YPR163C, strain tif3, stronger effect = lower value 0.749 | S. cerevisiae deletion strains, locus YPR167C, strain met16, stronger effect = lower value 0.899 | S. cerevisiae strains, strain wild type, stronger effect = lower value 0.882
inactive: S. cerevisiae deletion strains, locus YJR043C, strain POL32, stronger effect = lower value 0.88 | S. cerevisiae deletion strains, locus YJR066W, strain TOR1, stronger effect = lower value 0.939 | S. cerevisiae deletion strains, locus YKL009W, strain mrt4, stronger effect = lower value 1.01 | S. cerevisiae deletion strains, locus YKL068W, stronger effect = lower value 0.946 | S. cerevisiae deletion strains, locus YKL190W, strain CNB1, stronger effect = lower value 0.934 | S. cerevisiae deletion strains, locus YLR058C, strain SHM2, stronger effect = lower value 0.898 | S. cerevisiae deletion strains, locus YLR102C, strain apc9, stronger effect = lower value 0.942 | S. cerevisiae deletion strains, locus YLR113W, strain HOG1, stronger effect = lower value 0.991 | S. cerevisiae deletion strains, locus YLR342W, strain FKS1 (second series), stronger effect = lower value 0.864 | S. cerevisiae deletion strains, locus YML032C, strain rad52, stronger effect = lower value 0.923 | S. cerevisiae deletion strains, locus YMR078C, strain ctf18, stronger effect = lower value 0.915 | S. cerevisiae deletion strains, locus YMR307W, strain GAS1, stronger effect = lower value 0.654 | S. cerevisiae deletion strains, locus YNL067W, strain RPL9B, stronger effect = lower value 0.896 | S. cerevisiae deletion strains, locus YNL183C, strain NPR1, stronger effect = lower value 0.959 | S. cerevisiae deletion strains, locus YNL250W, strain rad50, stronger effect = lower value 0.949 | S. cerevisiae deletion strains, locus YNL298W, strain CLA4, stronger effect = lower value 0.943 | S. cerevisiae deletion strains, locus YOL006C, strain TOP1, stronger effect = lower value 0.598 | S. cerevisiae deletion strains, locus YOL012C, strain htz1 0.342 | S. cerevisiae deletion strains, locus YOR061W, strain CKA2, stronger effect = lower value 0.925 | S. cerevisiae deletion strains, locus YOR136W, strain idh2, stronger effect = lower value 0.942 | S. cerevisiae deletion strains, locus YOR231W, strain MKK1, stronger effect = lower value 1.01 | S. cerevisiae deletion strains, locus YOR316C, strain cot1, stronger effect = lower value 0.939 | S. cerevisiae deletion strains, locus YPL256C, strain CLN2, stronger effect = lower value 0.949 | S. cerevisiae deletion strains, locus YPR141C, strain kar3, stronger effect = lower value 0.926 | S. cerevisiae deletion strains, strain wtn01, stronger effect = lower value 0.909
